In the library only some 27% were active in any assay of this set; here they are far more common.
CYP2C9 inhib – inhibitors of human CYP2C9 | P11712 | CYP2C9 Supersomes, luciferin-H conversion, luminescence | inhibition, % at 5 µM | hit rate 20% among 96,000;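 active = blocking of liver enzyme CYP2C9 beyond about 50% at 5 µM, limit read from the data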
CYP2C9 activ – increases human cytochrome P450 2C9 activity | recombinant CYP2C9, luciferin-H conversion, luminescence; active compounds read high; factor 1 = untreated enzyme, 0 = blocked | hit rate 1.4% among 96,000 | activation factor at 5 µM | AID 1024;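 active = activation factor of 2 or more for CYP2C9 at a 5 µM dose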;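 note: 0 = sulfaphenazole-blocked wells and 1 = vehicle-only wells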
CYP2C19 act – activators of human cytochrome P450 2C19; P33261; recombinant CYP2C19, luciferin-H EGE luminescence; active compounds read high; 0 = fully inhibited enzyme, 1 = untreated enzyme; activation factor at 5 µM; 96,000 tested, under 10 active;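 active = activation factor of at least 2 at 5 µM in the primary screen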;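 note: 0 = wells with 2.5 mM tranylcypromine and 1 = vehicle-only wells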
CYP2C19 inh – blocks human cytochrome P450 2C19; inhibition, % at 5 µM; hit rate 21% among 96,000; CYP2C19 Supersomes, luciferin-H EGE luminescence, 30 min;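 active = CYP2C19 inhibition above a set limit at 5 µM in the primary screen, cut at about 50% in these data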;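 note: plate controls were negative control wells for no effect and 2.5 mM tranylcypromine positive control for full effect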
Cav3 T inh – human Cav3.2 channel inhibition, primary screen | O95180 | Cav3.2-expressing cells, Fluo-4 calcium fluorescence FDSS; active compounds read low | B-score at 10 µM | hit rate 4% among 100,000 | AID 449739;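 active = single-dose well whose peak fluorescence ratio is a statistical outlier from its plate by either plate-standardised score or position-corrected B-score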
Numbers without * were called inactive.

What do the screens show for `O=C(CN1CCC(C(=O)c2ccc(F)cc2)CC1)Nc1ccc(F)cc1`?
Cav3 T inh: -5.4*

What do the screens show for `O=C(CN1CCCCC1)Nc1ccc(S(=O)(=O)N2CCCCCC2)cc1`?
CYP2C9 inhib: 13; CYP2C9 activ: 0.9; CYP2C19 act: 1; CYP2C19 inh: -2; Cav3 T inh: 0.62

Results for NCCOc1ccccc1Cc1ccccc1 ?
CYP2C9 inhib: 22; CYP2C9 activ: 0.8; CYP2C19 act: 0.7; CYP2C19 inh: 32; Cav3 T inh: -0.003

Results for Cc1cc(OCCCCN2C(=O)NC(C)(C)C2=O)cc(C)c1Cl ?
CYP2C9 inhib: -4; CYP2C9 activ: 1; CYP2C19 act: 0.2; CYP2C19 inh: 76*; Cav3 T inh: -1.1

Results for O=C(Nc1ccc(F)cc1)N1CCN2C(=O)c3ccccc3C12c1ccccc1 (stereo not given) ?
CYP2C9 inhib: 50; CYP2C9 activ: 0.5; CYP2C19 act: 0.5; CYP2C19 inh: 51*; Cav3 T inh: -2.8

How did Cc1cccc(C)c1OCC(O)CNC(C)C (stereo not given) do in these assays?
CYP2C9 inhib: -15; CYP2C9 activ: 1.2; CYP2C19 act: 0.9; CYP2C19 inh: 10; Cav3 T inh: 0.59

What do the screens show for `O=C(CN1CCN(Cc2ccccc2Cl)C1=O)NC1CCCCCCC1`?
CYP2C9 inhib: -7; CYP2C9 activ: 1.1; CYP2C19 act: 0.3; CYP2C19 inh: 72*; Cav3 T inh: -3.6

Results for CCOC(=O)C1CCN(S(=O)(=O)c2cc(Br)cc3c2N(C(=O)C2CC2)CC3)CC1 ?
CYP2C9 inhib: 35; CYP2C9 activ: 0.6; CYP2C19 act: 0.4; CYP2C19 inh: 60*; Cav3 T inh: 1.1

How did Cc1noc(C)c1CSc1nc2ccccc2c(=O)n1-c1ccc(Cl)cc1 do in these assays?
CYP2C9 inhib: 96*; CYP2C9 activ: 0; CYP2C19 act: 0.3; CYP2C19 inh: 71*; Cav3 T inh: -2.9

Results for Cc1cc(=O)[nH]c(S/C=C/c2ccccc2)n1 ?
CYP2C9 inhib: 36; CYP2C9 activ: 0.6; CYP2C19 act: 0.8; CYP2C19 inh: 17; Cav3 T inh: -0.02

What do the screens show for `CC(=O)c1cc(C#N)c(SCc2ccccc2C#N)nc1C`?
Cav3 T inh: 0.44

How did Cc1ccc(S(=O)(=O)N(C)CCCC(=O)NCc2ccc3c(c2)OCO3)cc1 do in these assays?
CYP2C9 inhib: 76*; CYP2C9 activ: 0.2; CYP2C19 act: 0.2; CYP2C19 inh: 82*; Cav3 T inh: -0.31

What do the screens show for `COC(=O)c1cccc(NS(=O)(=O)c2cccs2)c1C`?
CYP2C9 inhib: 74*; CYP2C9 activ: 0.3; CYP2C19 act: 0.9; CYP2C19 inh: 14; Cav3 T inh: 0.89

What do the screens show for `CCn1nnc(-c2ccccc2NS(=O)(=O)c2ccc(S(=O)(=O)N3CCCCCC3)cc2)n1`?
CYP2C9 inhib: 5; CYP2C9 activ: 0.9; CYP2C19 act: 0.9; CYP2C19 inh: 6; Cav3 T inh: -2.5

Results for CN1C(=O)CSc2ccc(NC(=O)NCCC3=CCCCC3)cc21 ?
CYP2C9 inhib: 28; CYP2C9 activ: 0.7; CYP2C19 act: 0.8; CYP2C19 inh: 25; Cav3 T inh: -0.016

What do the screens show for `Cc1cccc(Oc2sc(C(=O)c3ccccc3)c(N)c2C#N)c1`?
CYP2C9 inhib: 47; CYP2C9 activ: 0.5; CYP2C19 act: 0.4; CYP2C19 inh: 61*; Cav3 T inh: -0.093

Results for CCCN1CCC(N2CCN(c3cccc(C(F)(F)F)c3)CC2)CC1 ?
CYP2C9 inhib: -8; CYP2C9 activ: 1.1; CYP2C19 act: 1; CYP2C19 inh: 0; Cav3 T inh: -0.83

Results for CCOc1ccc(NC(=O)CCN2CCN(c3ccccc3)CC2)cc1 ?
CYP2C9 inhib: 33; CYP2C9 activ: 0.7; CYP2C19 act: 0.9; CYP2C19 inh: 8; Cav3 T inh: 0.23

How did CC1CCN(c2ccc(C(=O)N3CCOCC3)cc2[N+](=O)[O-])CC1 do in these assays?
CYP2C9 inhib: -3; CYP2C9 activ: 1; CYP2C19 act: 1; CYP2C19 inh: -3; Cav3 T inh: 0.89

How did O=C(NNC(=O)c1sc2ccccc2c1Cl)Nc1ccc(Cl)cc1 do in these assays?
CYP2C9 inhib: -19; CYP2C9 activ: 1.2; CYP2C19 act: 0.8; CYP2C19 inh: 24; Cav3 T inh: -0.32

Results for CCOC(=O)c1ccccc1OCc1cc(/C=N/n2cnnc2)ccc1OC ?
CYP2C9 inhib: 71*; CYP2C9 activ: 0.3; CYP2C19 act: 0.4; CYP2C19 inh: 61*; Cav3 T inh: 0.23

How did Cn1cccc1C(=O)OCC(=O)c1cc2ccccc2o1 do in these assays?
CYP2C9 inhib: -7; CYP2C9 activ: 1.1; CYP2C19 act: 0.5; CYP2C19 inh: 46; Cav3 T inh: -0.58

How did NC1=NC(=O)/C(=C\c2cccs2)S1 do in these assays?
CYP2C9 inhib: -18; CYP2C9 activ: 1.2; CYP2C19 act: 1; CYP2C19 inh: -5; Cav3 T inh: 0.93

What do the screens show for `CC(=O)NC(=O)NC1CSCC1OC(C)=O` (stereo not given)?
CYP2C9 inhib: -25; CYP2C9 activ: 1.2; CYP2C19 act: 1.2; CYP2C19 inh: -18; Cav3 T inh: -0.05

What do the screens show for `CC(=O)N1C(=O)C2(C(C#N)=C(N)Oc3c2c(C)nn3-c2ccccc2)c2ccccc21` (stereo not given)?
CYP2C9 inhib: 81*; CYP2C9 activ: 0.2; CYP2C19 act: 0.6; CYP2C19 inh: 39; Cav3 T inh: -2.3

Results for O=C(Oc1cccc(Nc2ncnc3ccccc23)c1)c1ccccc1Cl ?
CYP2C9 inhib: 57*; CYP2C9 activ: 0.4; CYP2C19 act: 0.9; CYP2C19 inh: 14; Cav3 T inh: -5.4*

Results for CC1CCCCN1C(=O)CSc1nnc(-c2ccc(Cl)s2)o1 (stereo not given) ?
CYP2C9 inhib: 56*; CYP2C9 activ: 0.4; CYP2C19 act: 0.1; CYP2C19 inh: 95*; Cav3 T inh: -0.23

Results for CCCCCCc1nc2c(=O)[nH]c3ccccc3c2o1 ?
CYP2C9 inhib: 2; CYP2C9 activ: 1; CYP2C19 act: 0.9; CYP2C19 inh: 8; Cav3 T inh: 0.073

How did Cc1nc(N2CCOCC2)c(C#N)c2c1COC(C)(C)C2 do in these assays?
Cav3 T inh: -0.021

Results for O=C(CC1=NC2(CCCC2)Cc2ccccc21)N1CCOCC1 ?
CYP2C9 inhib: 19; CYP2C9 activ: 0.8; CYP2C19 act: 0.8; CYP2C19 inh: 18; Cav3 T inh: 0.47

How did COc1cc2c(cc1OC)CN(Cc1cc(=O)n3cc(C)ccc3n1)CC2 do in these assays?
CYP2C9 inhib: 28; CYP2C9 activ: 0.7; CYP2C19 act: 1; CYP2C19 inh: 5; Cav3 T inh: 0.88

How did COc1ccc(CCNC(=O)c2cnc3n(c2=O)CCS3)cc1OC do in these assays?
Cav3 T inh: 0.091

How did CCOC(=O)c1cc(C(=O)OCC)c2cccc(C)n2c1=O do in these assays?
CYP2C9 inhib: 6; CYP2C9 activ: 0.9; CYP2C19 act: 1; CYP2C19 inh: -4; Cav3 T inh: 0.45

What do the screens show for `Cc1ccc(CSCC(Nc2ccc(C(=O)O)cc2[N+](=O)[O-])C(=O)O)cc1` (stereo not given)?
CYP2C9 inhib: 94*; CYP2C9 activ: 0.1; CYP2C19 act: 1.1; CYP2C19 inh: -14; Cav3 T inh: 2.6

From PubChem
